# Assay results: article PMC4081100, “A DNA-binding-site landscape and regulatory network analysis for NAC transcription factors in Arabidopsis thaliana”
# Experiments:
# Experiment in all cases: universal protein binding microarray (PBM); transcription factors of Arabidopsis thaliana; high values mean tight binding
# GST-ANAC092(1-176) = biological target: T1, GST-ANAC092(1-176) (Arabidopsis thaliana, UniProt Q9FKA0 1-176); conditions: protein: recombinant; tags: GST; chain copies: 2; dsDNA, one strand shown
# T1 sequence: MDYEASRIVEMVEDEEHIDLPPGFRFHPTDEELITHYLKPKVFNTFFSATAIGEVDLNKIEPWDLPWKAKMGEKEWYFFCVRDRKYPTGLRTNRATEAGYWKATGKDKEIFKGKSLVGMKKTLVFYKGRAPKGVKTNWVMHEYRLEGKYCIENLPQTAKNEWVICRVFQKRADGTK
# Outline: (§1)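 Binding is expressed as the normalised enrichment score (E-score). Proteins carrying a GST tag, whether NAC-domain, full-length or DNA-binding-domain forms, were induced in cells, and zinc acetate was added for zinc-finger proteins. After purification on glutathione–Sepharose 4B and quantification by A280 or anti-GST western blot, each was applied in duplicate at 200 to 500 nM final to custom all-10-mer Agilent 4 × 180K arrays made double-stranded by primer extension. Gapped and ungapped 8-mers were scored.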
# GST-NTL6(1-168) = GST-NTL6(1-168) (Arabidopsis thaliana, UniProt Q9SCK6 1-168); conditions: protein: recombinant; tags: GST; chain copies: 2; dsDNA, one strand shown
# Chain of GST-NTL6(1-168) (Q9SCK6 1-168): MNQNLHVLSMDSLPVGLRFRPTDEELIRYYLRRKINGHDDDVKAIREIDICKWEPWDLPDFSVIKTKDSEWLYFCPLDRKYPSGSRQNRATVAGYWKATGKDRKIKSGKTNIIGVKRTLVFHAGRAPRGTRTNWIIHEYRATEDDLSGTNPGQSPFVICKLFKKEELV
# Outline: as §1
# GST-ANAC019 NAC domain = biological target: T2, GST-ANAC019 NAC domain (Arabidopsis thaliana, UniProt Q9C932 14-162); conditions: protein: recombinant; tags: GST; chain copies: 2; dsDNA, one strand shown
# T2 sequence: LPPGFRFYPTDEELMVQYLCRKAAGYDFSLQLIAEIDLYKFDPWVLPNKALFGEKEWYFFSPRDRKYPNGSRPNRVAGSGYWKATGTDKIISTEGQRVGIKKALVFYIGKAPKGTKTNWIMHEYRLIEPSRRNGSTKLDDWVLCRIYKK
# Outline: as §1
# GST-ANAC055(1-171) = biological target: T3, GST-ANAC055(1-171) (Arabidopsis thaliana, UniProt Q9LDY8 1-171); conditions: protein: recombinant; tags: GST; chain copies: 2; dsDNA, one strand shown
# T3 sequence: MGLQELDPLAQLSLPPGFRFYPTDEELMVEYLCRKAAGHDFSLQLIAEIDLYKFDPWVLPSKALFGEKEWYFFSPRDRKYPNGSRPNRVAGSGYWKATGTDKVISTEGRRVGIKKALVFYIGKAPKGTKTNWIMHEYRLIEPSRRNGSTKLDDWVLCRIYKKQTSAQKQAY
# Outline: as §1
# GST-ATAF1 NAC domain = biological target: T4, GST-ATAF1 NAC domain (Arabidopsis thaliana, UniProt Q39013 7-158); conditions: protein: recombinant; tags: GST; chain copies: 2; dsDNA, one strand shown
# T4 sequence: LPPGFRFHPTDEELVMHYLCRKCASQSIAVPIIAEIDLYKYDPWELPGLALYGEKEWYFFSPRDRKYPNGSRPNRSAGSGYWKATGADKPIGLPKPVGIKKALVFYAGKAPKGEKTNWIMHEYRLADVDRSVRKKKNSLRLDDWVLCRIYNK
# Outline: as §1
# [1] = biological target: T5, GST-ANAC092(1-285) full length (Arabidopsis thaliana, UniProt Q9FKA0 1-285); conditions: protein: recombinant; tags: GST; chain copies: 2; dsDNA, one strand shown
# T5 sequence: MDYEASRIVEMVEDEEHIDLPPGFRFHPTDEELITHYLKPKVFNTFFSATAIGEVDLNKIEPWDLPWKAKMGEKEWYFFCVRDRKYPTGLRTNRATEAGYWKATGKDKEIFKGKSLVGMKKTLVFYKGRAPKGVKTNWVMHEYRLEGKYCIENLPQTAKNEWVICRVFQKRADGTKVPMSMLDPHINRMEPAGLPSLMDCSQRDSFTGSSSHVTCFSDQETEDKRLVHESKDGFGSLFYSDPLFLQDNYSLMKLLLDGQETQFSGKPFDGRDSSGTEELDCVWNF
# Outline: as §1
# GST-NAP(1-166) = biological target: T6, GST-NAP(1-166) (Arabidopsis thaliana, UniProt O49255 1-166); conditions: protein: recombinant; tags: GST; chain copies: 2; dsDNA, one strand shown
# T6 sequence: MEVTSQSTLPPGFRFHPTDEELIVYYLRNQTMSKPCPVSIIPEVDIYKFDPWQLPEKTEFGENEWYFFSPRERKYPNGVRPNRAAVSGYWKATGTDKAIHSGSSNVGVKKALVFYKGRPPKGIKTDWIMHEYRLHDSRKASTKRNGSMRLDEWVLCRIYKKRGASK
# Outline: as §1
# GST-NST2(1-184) = biological target: T7, GST-NST2(1-184) (Arabidopsis thaliana, UniProt Q9M274 1-184); conditions: protein: recombinant; tags: GST; chain copies: 2; dsDNA, one strand shown
# T7 sequence: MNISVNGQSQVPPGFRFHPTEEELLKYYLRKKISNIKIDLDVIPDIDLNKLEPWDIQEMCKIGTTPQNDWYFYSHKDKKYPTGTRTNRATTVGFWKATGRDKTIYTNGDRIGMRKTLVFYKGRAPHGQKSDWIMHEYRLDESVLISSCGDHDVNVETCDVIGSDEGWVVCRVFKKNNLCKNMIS
# Outline: as §1
# GST-NTL8 NAC domain = biological target: T8, GST-NTL8 NAC domain (Arabidopsis thaliana, UniProt Q9XIN7 14-156); conditions: protein: recombinant; tags: GST; chain copies: 2; dsDNA, one strand shown
# T8 sequence: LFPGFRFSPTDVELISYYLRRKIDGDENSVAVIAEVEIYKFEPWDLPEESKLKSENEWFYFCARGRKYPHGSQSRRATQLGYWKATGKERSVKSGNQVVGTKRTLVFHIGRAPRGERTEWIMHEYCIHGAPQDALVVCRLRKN
# Outline: as §1
# GST-VND3 NAC domain = biological target: T9, GST-VND3 NAC domain (Arabidopsis thaliana, UniProt Q9FH59 12-162); conditions: protein: recombinant; tags: GST; chain copies: 2; dsDNA, one strand shown
# T9 sequence: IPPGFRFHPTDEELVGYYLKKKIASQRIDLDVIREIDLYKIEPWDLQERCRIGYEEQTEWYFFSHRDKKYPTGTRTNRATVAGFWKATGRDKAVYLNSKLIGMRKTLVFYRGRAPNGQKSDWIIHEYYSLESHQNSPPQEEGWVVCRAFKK
# Outline: as §1
# GST-VND7 NAC domain = biological target: T10, GST-VND7 NAC domain (Arabidopsis thaliana, UniProt Q9C8W9 9-158); conditions: protein: recombinant; tags: GST; chain copies: 2; dsDNA, one strand shown
# T10 sequence: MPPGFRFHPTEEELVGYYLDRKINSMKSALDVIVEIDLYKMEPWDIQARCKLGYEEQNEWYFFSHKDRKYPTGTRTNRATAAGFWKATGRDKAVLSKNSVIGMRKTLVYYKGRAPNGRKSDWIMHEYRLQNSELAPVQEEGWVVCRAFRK
# Outline: as §1
# GST-WRKY1(266-371) = GST-WRKY1(266-371) (Arabidopsis thaliana, UniProt Q9SI37 266-371); conditions: protein: recombinant; tags: GST; dsDNA, one strand shown
# Chain of GST-WRKY1(266-371) (Q9SI37 266-371): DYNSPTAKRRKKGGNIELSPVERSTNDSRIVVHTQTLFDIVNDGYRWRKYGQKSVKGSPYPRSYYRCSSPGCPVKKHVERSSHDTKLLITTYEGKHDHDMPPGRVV
# Outline: as §1
Sequence,binding signal (GST-ANAC092(1-176)) [E-score],binding signal (GST-NTL6(1-168)) [E-score],binding signal (GST-ANAC019 NAC domain) [E-score],binding signal (GST-ANAC055(1-171)) [E-score],binding signal (GST-ATAF1 NAC domain) [E-score],binding signal [1] [E-score],binding signal (GST-NAP(1-166)) [E-score],binding signal (GST-NST2(1-184)) [E-score],binding signal (GST-NTL8 NAC domain) [E-score],binding signal (GST-VND3 NAC domain) [E-score],binding signal (GST-VND7 NAC domain) [E-score],binding signal (GST-WRKY1(266-371)) [E-score]
CCACGGAA,0.219,0.117,0.427,0.326,0.211,0.244,0.149,0.123,0.107,0.343,0.316,–
AGTCAACT,–,–,0.183,–,0.0655,–,–,–,–,0.0667,0.0783,0.486
TACAGTCA,–,–,0.109,0.0559,0.107,0.131,–,–,0.0899,0.167,0.0649,0.404
TCTGGTCA,–,–,–,–,–,–,–,–,–,0.059,–,0.455
ATTGACTA,0.0863,–,–,0.18,0.259,0.153,0.0723,0.182,–,0.228,–,0.466
AGTCAATC,0.0925,0.0768,0.0741,–,0.0533,0.0868,0.0978,0.0674,0.122,0.0908,–,0.468
CTAGTCAA,–,–,0.0699,0.171,0.148,0.0883,–,–,0.0822,0.166,0.08,0.474
AATGTCAA,–,–,–,0.155,0.19,–,0.13,0.0715,–,0.104,0.0638,0.404
CTTGACCA,0.0818,–,0.0734,0.104,0.145,–,–,0.1,–,0.119,–,0.484
ACACGGCT,0.181,–,0.418,0.347,0.264,0.335,0.194,–,–,0.348,0.321,–
ACACGGTA,0.437,–,0.286,0.265,0.21,0.443,0.234,0.202,–,0.227,0.123,–
GCACGGTA,0.375,–,0.2,0.189,0.134,0.408,0.102,–,–,0.124,0.122,–
GTCAAATA,–,0.0593,–,0.0664,0.141,–,0.0873,–,–,0.0795,0.139,0.461
ATGGTCAA,–,0.05,–,0.0866,0.155,–,–,0.0826,–,0.138,–,0.485
TATGACCA,–,–,–,–,–,–,–,–,–,0.117,–,0.424
AGTCGTGC,–,–,0.412,0.341,0.264,–,–,–,–,0.324,0.273,0.294
GTGGTCAA,0.0557,–,–,0.113,0.135,–,–,–,–,0.0872,–,0.489
AGGTCAAA,–,0.0901,–,0.0973,0.0548,–,–,–,–,0.062,0.0735,0.482
